PubChem BioAssay (NCI)
Several values for one entry are separate records, joined by “and”; a condition that tells them apart may be missing. Equal values may be shown once. The panel holds about 83,000 compounds, 20% with a hit somewhere; the sample as a whole holds those more often.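 Note: values are percent growth. 100 is the growth of untreated cells, values between 100 and 0 indicate rising inhibition; between -100 and 0 indicates cell death.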

Columns and labels:
Assay in all cases: NCI-60 one-dose screen, 48 h (100 = growth as untreated, 0 = no growth, -100 = all killed)
Conditions in all cases: 10 µM unless noted; active means growth percent below 10; inactive means the rest
DU-145 prostate = system: DU-145 prostate
K-562 leukemia = system: K-562 leukemia
MALME-3M melanoma = system: MALME-3M melanoma
MDA-MB-231 breast = system: MDA-MB-231 breast
RXF 393 renal = system: RXF 393 renal
SF-268 CNS = system: SF-268 CNS
SF-295 CNS = system: SF-295 CNS
SF-539 CNS = system: SF-539 CNS
UACC-257 melanoma = system: UACC-257 melanoma
M14 melanoma = system: M14 melanoma
HCT-15 colon = system: HCT-15 colon
HT29 colon = system: HT29 colon
SNB-75 CNS = system: SNB-75 CNS
SNB-19 CNS = system: SNB-19 CNS
U251 CNS = system: U251 CNS
PC-3 prostate = system: PC-3 prostate
UACC-62 melanoma = system: UACC-62 melanoma
LOX IMVI melanoma = system: LOX IMVI melanoma
SK-MEL-28 melanoma = system: SK-MEL-28 melanoma
SK-MEL-5 melanoma = system: SK-MEL-5 melanoma

Measured: growth

NC1CCC(C(=O)O)CC1 (stereo unspecified)
inactive: DU-145 prostate 108% and 115% | K-562 leukemia 107% and 109% | MALME-3M melanoma 115% and 106% | MDA-MB-231 breast 97.3% and 113% | RXF 393 renal 112% and 106% | SF-268 CNS 105% | SF-295 CNS 106% and 110% | SF-539 CNS 98.9% and 102% | UACC-257 melanoma 107% and 113% | M14 melanoma 96.5% and 99.3% | HCT-15 colon 106% and 98.9% | HT29 colon 101% and 102% | SNB-75 CNS 85.8% and 82% | SNB-19 CNS 105% and 110% | U251 CNS 103% and 106% | PC-3 prostate 93.3% and 86.9% | UACC-62 melanoma 97.7% and 101% | LOX IMVI melanoma 107% and 96.2% | SK-MEL-28 melanoma 103% and 107%

CCN(CCNS(C)(=O)=O)c1ccc(N)c(C)c1
inactive: DU-145 prostate 70.4% and 123% | K-562 leukemia 27.9% and 95.5% | MALME-3M melanoma 93.6% and 119% | MDA-MB-231 breast 109% and 97.4% | RXF 393 renal 72.4% and 78.3% | SF-268 CNS 93.3% and 94.9% | SF-295 CNS 103% and 116% | SF-539 CNS 113% and 105% | UACC-257 melanoma 89.7% | M14 melanoma 108% and 98.6% | HCT-15 colon 71.5% and 106% | HT29 colon 87.8% | SNB-75 CNS 128% and 95.5% | SNB-19 CNS 101% and 109% | U251 CNS 82.3% and 108% | PC-3 prostate 86.7% and 78.7% | SK-MEL-5 melanoma 81.1% and 98.4% | UACC-62 melanoma 71.4% and 82.2% | SK-MEL-28 melanoma 80.2% and 104%

CN(C)c1ccc(/C=C\C(=O)c2ccccc2)cc1
inactive: DU-145 prostate 86.8% and 89.2% and 79.1% | K-562 leukemia 15.3% and 26.7% and 42.6% | MALME-3M melanoma 87.5% and 84.4% and 83% | MDA-MB-231 breast 104% and 84.4% and 105% | RXF 393 renal 92.4% and 102% | SF-268 CNS 92.4% and 90% and 85.2% | SF-295 CNS 66.3% and 91.5% and 98% | SF-539 CNS 88% and 95.7% and 94.4% | UACC-257 melanoma 83.8% and 92.7% and 98.1% | M14 melanoma 89.7% and 79.2% and 72.5% | HCT-15 colon 83.3% and 66.5% and 72% | HT29 colon 53.6% and 58.5% and 57.6% | SNB-75 CNS 70.1% and 100% and 93.4% | SNB-19 CNS 98.7% and 92.3% and 61.6% | U251 CNS 82.2% and 80.6% | PC-3 prostate 88.3% and 94.4% and 76% | SK-MEL-5 melanoma 95.2% and 89.4% and 89.1% | UACC-62 melanoma 88.4% and 91.1% and 84.9% | LOX IMVI melanoma 84.5% and 75.6% and 77.4% | SK-MEL-28 melanoma 93% and 103% and 89.8%

CCCCOc1ccc(Nc2cc(Cl)ccc2C(=O)O)cn1
inactive: DU-145 prostate 120% and 121% | K-562 leukemia 107% and 108% | MALME-3M melanoma 140% and 121% | MDA-MB-231 breast 113% and 111% | RXF 393 renal 130% and 104% | SF-268 CNS 111% and 107% | SF-295 CNS 108% and 109% | SF-539 CNS 99.1% and 97.7% | UACC-257 melanoma 111% and 98.2% | M14 melanoma 101% and 107% | HCT-15 colon 104% and 89.1% | HT29 colon 115% | SNB-75 CNS 98.7% and 115% | SNB-19 CNS 96.6% and 106% | U251 CNS 98.1% and 96.9% | PC-3 prostate 93.6% | SK-MEL-5 melanoma 99.4% and 102% | UACC-62 melanoma 97.9% and 98.1% | SK-MEL-28 melanoma 122% and 113%

Cc1cc(-c2cc(C)c(O)c(C)c2)cc(C)c1O
inactive: DU-145 prostate 104% | K-562 leukemia 31.9% | MALME-3M melanoma 75% | MDA-MB-231 breast 75.6% | RXF 393 renal 63.5% | SF-268 CNS 92.9% | SF-295 CNS 86.1% | SF-539 CNS 84.9% | UACC-257 melanoma 92% | M14 melanoma 71.6% | HCT-15 colon 70.8% | HT29 colon 96.1% | SNB-75 CNS 65% | SNB-19 CNS 83.8% | U251 CNS 88.6% | PC-3 prostate 80.9% | SK-MEL-5 melanoma 73.9% | UACC-62 melanoma 62.8% | SK-MEL-28 melanoma 88%

Cc1cc(-c2ccc(N=Nc3ccc4c(S(=O)(=O)O)cc(S(=O)(=O)O)c(N)c4c3O)c(C)c2)ccc1N=Nc1ccc2c(S(=O)(=O)O)cc(S(=O)(=O)O)c(N)c2c1O
inactive: DU-145 prostate 105% | K-562 leukemia 90.8% | MALME-3M melanoma 107% | MDA-MB-231 breast 110% | RXF 393 renal 101% | SF-268 CNS 102% | SF-295 CNS 93.7% | SF-539 CNS 90.8% | UACC-257 melanoma 105% | M14 melanoma 118% | HCT-15 colon 96.6% | HT29 colon 83.6% | SNB-75 CNS 112% | SNB-19 CNS 111% | U251 CNS 97.6% | PC-3 prostate 81.9% | SK-MEL-5 melanoma 94.1% | UACC-62 melanoma 77.3% | LOX IMVI melanoma 96.9% | SK-MEL-28 melanoma 120%
